What is called AC50 is the midpoint of the concentration-response curve, whichever way the signal moves.

Several values for one entry are separate records, joined by “and”; a condition that tells them apart may be missing. Equal values may be shown once. Inconclusive results are not listed. Where a structure was tested more than once in an assay, its records may differ in their call. Activity calls are given as the source filed them. The calls were made as follows, unless noted: active = hit-call score of the fitted dose curve at least 0.9, where 1 is the maximum; inactive = score below 0.9.

Data on 17 compounds can be found in PubChem BioAssay (EPA / NIEHS).

One test deals with DIO3 (gene 1735). As to the kind of experiment: CCTE_GLTED_hDIO3: CCTE's human Deiodinase 3 (DIO3) Inhibition Assay, Great Lakes Toxicology and Ecology Division (GLTED) Lab (AID 2284055; active = hit-call score of the fitted dose curve at least 0.9, where 1 is the maximum;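 also: potency is for inhibition seen as loss of released iodide signal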). On the procedure:
CCTE_GLTED_hDIO3 is a cell-free, single-readout assay designed to test the inhibitory activity of chemicals toward human iodothyronine Deiodinase type 3 (DIO3) enzyme. Enzyme is incubated in presence of test chemical for 3 hours during which uninhibited enzyme liberates free iodide from substrate. Free iodide is measured in a second step using the Sandell-Kolthoff method.CCTE_GLTED_hDIO3 is the assay component measured from the CCTE_GLTED_hDIO3 assay. It is designed to make measurements of enzyme activity, a form of enzyme reporter, as detected with absorbance signals by spectrophotometry.Data from the assay component CCTE_GLTED_hDIO3 was analyzed into 1 assay endpoint. This assay endpoint, CCTE_GLTED_hDIO3, was analyzed in the positive analysis fitting direction relative to DMSO as the negative control and baseline of activity. Using a type of enzyme reporter, loss-of-signal activity can be used to understand changes in the enzymatic activity as they relate to the gene DIO3. Furthermore, this assay endpoint can be referred to as a primary readout, because the performed assay has only produced 1 assay endpoint. To generalize the intended target to other relatable targets, this assay endpoint is annotated to the 'deiodinase' intended target family, where the subfamily is 'deiodinase Type 3'.
[…] assay, developed at Great Lakes Toxicology and Ecology Division (GLTED) within the EPA's Center for Computational Toxicology and Exposure (CCTE), is designed to test the chemicals' ability to inhibit DIO3. Assay uses human deiodinase type 3 (DIO3) enzyme produced with adenovirus expression system. Assay is based on iodide release measured by the Sandell-Kolthoff method and is run in 96-well plate format with assay plates run in triplicate (n=3). The method used for the deiodinase assay was largely based on Renko et al. (2012, 2015). These works describe the utilization of the SK reaction to measure deiodinase-liberated iodide in a 96-well-plate format. The SK reaction is based on the reduction of the yellow-colored cerium IV to the non-colored cerium III by arsenic, with the rate of this reaction increased in the presence of iodide in a concentration-dependent manner (Sandell and Kolthoff, 1937). Iodinated test chemicals can interfere as competitive inhibitors, or if the stock chemical has contaminating free-iodide present. Other chemicals, e.g.: nitrite, iron, and thiocyanate can interfere with the Sandell-Kolthoff reaction (see Sandell and Kolthoff, 1937).

The nature of test [1]: CCTE_Shafer_MEA_dev_per_network_spike_spike_number_mean: CCTE's Neural Network Formation Assay for Mean Number of Spikes in a Network Spike, Shafer Lab (AID 2284053).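 As to AC50: fitted as decrease in spikes per network spike relative to DMSO.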 The gist of the method:
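Rat cortical primary cultures on 48-well MEA; compound from day 0, re-dosed with full media change DIV 5, 9. Recorded DIV 5, 7, 9, 12; spikes in 0.05 s window at network-spike peak ÷ total network spikes; AUC; loss vs DMSO.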

Test [2] is described as follows: CCTE_Shafer_MEA_dev_per_network_spike_spike_percent: CCTE's Neural Network Formation Assay for Percent of Spikes in a Network Spike, Shafer Lab (AID 2284054). The gist of the method:
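Rat primary cortical neurons were grown on 48-well MEA plates (16 electrodes/well), exposed from plating day 0 through day 12, with treatment renewed on DIV 5 and 9. Percent of spikes within 0.05 s network-spike peaks was measured, summarised as AUC across days 5, 7, 9, 12.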

The nature of test [3]: CCTE_Shafer_MEA_dev_LDH: CCTE's Lactate Dehydrogenase Assay for Cytotoxicity in the Neural Network Formation Assay, Shafer Lab (AID 2284068; active = hit-call score of the fitted dose curve at least 0.9, where 1 is the maximum;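 also: exposure for twelve days from plating with re-dosing on DIV 5 and 9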). Summed up: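 Rat cortical primary neurons, MEA culture; dosing day 0–12, full medium plus compound exchange DIV 5, 9. Read-out: LDH enzyme activity, spectrophotometric. DMSO = negative control/baseline; signal loss → cytotoxicity.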

Test [4] can be described thus: CCTE_Shafer_MEA_acute_AB: CCTE's Alamar Blue Assay for Cytotoxicity in the Neural Acute Assay, Shafer Lab (AID 2284069; active = hit-call score of the fitted dose curve at least 0.9, where 1 is the maximum;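 also: active compounds lower the viability signal compared with DMSO wells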). The gist of the method: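 Read-out: resazurin fluorescence (ex 544, em 590 nm) after CTB reagent at 1:6 dilution in fresh media. Cells: primary rat cortical neuron networks, DIV 13 or 15, chemically exposed on MEA plates; DMSO as negative control/baseline.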

Test [5] in a line: CCTE_Shafer_MEA_dev_mutual_information_norm: CCTE's Neural Network Formation Assay for Mutual Information Normalization, Shafer Lab (AID 2284091).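 As to AC50: mutual information between electrodes summarised as area under curve across four recording days; potency is for a decrease in mutual information relative to DMSO.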 Summed up:
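Primary rat cortical neurons on PEI-coated 48-well MEA plates, 1.5 x 10^5 cells/well, exposed from day 0 through day 12 with re-dosing at DIV 5 and 9. Mutual information between electrodes recorded days 5, 7, 9, 12; trapezoidal AUC, loss-of-signal fit versus DMSO.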

Test [6] in a line: CCTE_Shafer_MEA_dev_correlation_coefficient_mean: CCTE's Neural Network Formation Assay for Mean Correlation Coefficient, Shafer Lab (AID 2284093).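 As to AC50: well mean pairwise spike train correlation integrated as AUC over recording days 5 to 12; potency fitted for loss of correlation relative to DMSO vehicle wells.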 The gist of the method: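 Rat cortical cultures, 1.5 x 10^5 cells/well, dosed from day 0 for 12 days. Spontaneous spikes recorded DIV 5/7/9/12; electrode-pair correlation coefficients averaged, AUC taken. Fit in loss direction vs DMSO.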

A short description of test [7]: CCTE_Shafer_MEA_dev_AB: CCTE's Alamar Blue Assay for Cytotoxicity in the Neural Network Formation Assay, Shafer Lab (AID 2284083; active = hit-call score of the fitted dose curve at least 0.9, where 1 is the maximum;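 also: resazurin reduction fluorescence as viability of cultured neurons; twelve days of exposure from plating with re-dosing on DIV 5 and 9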). Summed up:
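Rat cortical primary cultures, 1.5 x 10^5 cells/well on MEA; continuous compound exposure over 12 days of network development, re-dosed with full medium change DIV 5 and 9. Alamar Blue fluorescence; loss of signal = cytotoxicity vs DMSO baseline.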
On the technique in general: Alamar Blue is a resazurin reagent that responds to reducing activity.

A short description of test [8]: CCTE_Shafer_MEA_acute_LDH: CCTE's Lactate Dehydrogenase Assay for Cytotoxicity in the Neural Acute Assay, Shafer Lab (AID 2284086; active = hit-call score of the fitted dose curve at least 0.9, where 1 is the maximum;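 also: active means LDH release rises above DMSO vehicle level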). Summed up:
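Rat cortical neurons cultured on microelectrode arrays; baseline 40-min recording, compound added, second 40-min recording; medium then sampled for released LDH (colorimetric kit, 490 nm). DMSO = negative control.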

Test [9] in a line: UKN2_HCS_IMR90_neural_migration: University of Konstanz (UKN) Leist Lab Neural Crest Cell Migration Assay in human induced IMR90 Pluripotent Stem Cells (UKN2) (AID 2284204). To be noted: actives raise or lower the signal. Summed up: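 iPSC-derived IMR90 neural crest cells seeded around stoppers on PLO/laminin/fibronectin; migration started in N2-S medium with EGF/FGF, compounds added after 24 h for 24 h. Migration into cell-free area imaged after calcein-AM/Hoechst staining; bidirectional fit versus DMSO.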

As for `O=C(O)C(F)(F)C(F)(F)C(F)(F)C(F)(F)C(F)(F)C(F)(F)C(F)(F)C(F)(F)C(F)(F)F`, the concentration at half-maximal activity (AC50) with DIO3 (gene 1735) is 89.4 µM (active) and 74.2 µM (active).
As for `ClC1=C(Cl)[C@]2(Cl)[C@@H]3[C@H]4C[C@H]([C@@H]5O[C@H]45)[C@@H]3[C@@]1(Cl)C2(Cl)Cl`, the compound was classed as inactive in [1], in test [2], in test [3], in test [4], in test [5] and in test [6].
For the compound `Oc1ccc(C(c2ccc(O)cc2)(C(F)(F)F)C(F)(F)F)cc1`, the compound was classed as inactive in test [1], in test [2], in [4], in [7], in test [5] and in test [6]. Also, the concentration at half-maximal activity (AC50) is 136 µM (active) in the test on DIO3 (gene 1735); 10 µM (active) and 13.1 µM (active) in [3]; 16 µM (active) in [7].
On to `COc1ccc(O)c(C(C)(C)C)c1`, for which the outcome in test [1], in [2], in test [3], in test [4], in test [8] and in test [5] was inactive. In test [6], the compound was classed as inactive.
Regarding `CN(C)CCO`, the outcome in test [4] and in test [8] was inactive.
As for `O=S(=O)(O)C(F)(F)C(F)(F)C(F)(F)C(F)(F)F`, the AC50 in test [1] is 14.2 µM (active). The compound was classed as inactive in test [1], in test [2], in [3], in [5], in test [6] and in test [9].
For `c1ccc(-c2ccccc2)cc1`, in test [8], the result was inactive.
`O=S(=O)(O)C(F)(F)C(F)(F)C(F)(F)C(F)(F)C(F)(F)C(F)(F)F`: the compound was called inactive in [1], in test [2], in [3], in test [7], in test [5] and in test [6]. For the same compound, in [9], the result was inactive.
In the case of `CCOP(=S)(OCC)SCSC(C)(C)C`, the AC50 was 23.4 µM (active) and 17.1 µM (active) in test [1]; 23.1 µM (active) and 28.7 µM (active) in test [2]; 15.1 µM (active) and 29.5 µM (active) in test [3]; 18.7 µM (active) and 82.5 µM (active) in test [7]; 23.4 µM (active) and 21.7 µM (active) in test [5]; 23.3 µM (active) and 24.2 µM (active) in test [6]. Besides, in test [9], the call was inactive.
With `CCCN(CCC)N=O`, the compound was classed as inactive in test [4] and in test [8].
As for `Clc1ccc(C(Cl)(Cl)Cl)cc1`, the AC50 in the test on DIO3 (gene 1735) is 73.1 µM (active). The result in test [4] and in [8] was inactive.
Regarding `CC(C)C(=O)OCC(C)(C)C(OC(=O)C(C)C)C(C)C` (centres undefined), the compound was classed as inactive in [8].
In the case of `CCCCCCCCCc1ccc(O)cc1`, in the test with DIO3 (gene 1735), the AC50 is 17.4 µM (active). The result in [4] and in [8] was inactive.
Consider `ClC1=C(Cl)[C@]2(Cl)[C@@H]3[C@@H]4C[C@@H]([C@H]5O[C@@H]45)[C@@H]3[C@@]1(Cl)C2(Cl)Cl`, for which the compound was called inactive in test [1], in test [4] and in [8]. Moreover, the concentration at half-maximal activity (AC50) was 15 µM (active) in test [2]; 11.3 µM (active) in test [3]; 22.4 µM (active) in test [7]; 15 µM (active) in test [5]; 23.6 µM (active) in test [6].
Take `CCC(C)c1cc([N+](=O)[O-])cc([N+](=O)[O-])c1O` (centres undefined): in test [8], the compound was classed as inactive.
With `CC(c1ccc(O)cc1)(c1ccc(O)cc1)c1ccc(O)cc1`, the outcome in [4] was inactive.
Consider `C=CC(N)=O`, for which the result in test [1], in test [2], in test [3], in [4], in test [7] and in test [8] was inactive. For the same compound, the compound was classed as inactive in [5] and in test [6].
